HepG2 tox: qHTS for Inhibitors of TGF-b: Cytotox Counterscreen. HepG2 CAGA-GFP viability, ATP luminescence, 18 h. Potency, µM (highest dose often 46.1 µM), for the others: at the highest dose activity change, negative = cytotoxicity, usual class: cytotoxic. 410,000 compounds, 0.76% hits
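CellTiter-Glo luminescence gave cytotoxicity after 18 hours at 37 degrees C. The cells were HepG2 CAGA-GFP in 1% FBS DMEM, stimulated with 500 pg/mL TGF-beta after compound addition. %Activity was normalised to no-cell wells (complete cell-killing) and DMSO (no toxicity), and curves were fitted and classified.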
HT1080NT lethal: qHTS for induction of synthetic lethality in tumor cells producing 2HG: qHTS for the HT-1080-NT fibrosarcoma cell line; HT-1080-NT fibrosarcoma viability, CellTiter-Glo ATP luminescence, 48 h; Potency, µM (highest dose often 46.1 µM), without a hit: top-dose activity, negative = less viability, actives largely listed as cytotoxic; 360,000 compounds, 1.6% hits; AID 686970, 2013;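 also: NT is the 2HG producing partner of a matched IDH1 knockdown line; 0% = DMSO-treated cells and -100% = media-only wells without cells; nearly all actives have a fitted effect of over 55% in size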
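HT-1080-NT fibrosarcoma cells (2HG-overproducing), 750 cells/well in RPMI with 5% FBS, dosed after 2 h and incubated 48 h at 37C. CellTiter-Glo luminescence normalized to DMSO and no-cell wells; concentration-response curves fitted and classed.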
ATXN viability: Viability Counterscreen for Primary qHTS for Inhibitors of ATXN expression; AID 651635, 2014; S2 cells (HEK-293 line with an ATXN2-luciferase reporter) viability, CellTiter-Fluor protease fluorescence, 24 h; Potency, µM (highest dose often 56.7 µM), hits mostly cytotoxic; 400,000 compounds, 0.49% hits; also: nearly all actives have a fitted effect of over 40% in size
TGFb SMAD3 inh: qHTS for Inhibitors of TGF-b | AID 588855, 2011 | Potency, µM (series often up to 46.1 µM), for inactives: at the top dose activity, negative = inhibition, actives largely listed as inhibitors | HepG2 CAGA-GFP TGF-b/SMAD3 reporter, GFP fluorescence, 18 h; TGF-beta stimulated, 500 pg/mL final | 410,000 compounds, 1.2% hits; also: % is scaled to controls: 0 for no effect and ±100 for the full control effect; nearly all actives have a fitted effect of over 65% in size
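TGF-beta reporter screen: HEPG2 CAGA-GFP, 1% FBS, 500 pg/mL TGF-beta final, 18 h; per-cell GFP summed per well; curves fitted and categorized by class.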
ATXN2 expr inh: Primary qHTS for Inhibitors of ATXN expression; HEK-293 ATXN2-luciferase reporter, luminescence, 24 h; Potency, µM (highest dose often 57 µM), without a hit: at the top dose activity change, negative = inhibition, actives largely listed as inhibitors; 360,000 compounds, 0.72% hits; AID 1745845, 2022; also: % is scaled to controls: 0 for no effect and ±100 for the full control effect; nearly all actives have a fitted effect of over 55% in size
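qHTS (up to 57 uM final) was run with 24 h compound exposure of reporter cells at 37 °C. Each well was multiplexed: SteadyGlo luminescence measured ATXN2-luciferase expression after a fluorogenic Gly-Phe-AFC viability readout (25 uM final).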
HT1080 IDH1KD tx: qHTS for induction of synthetic lethality in tumor cells producing 2HG: qHTS for the HT-1080-IDH1KD cell line; HT-1080 IDH1 knockdown viability, ATP luminescence, 48 h; Potency, µM (highest dose often 46.1 µM), for inactives: top-dose activity, negative = toxicity, usual class: cytotoxic; 360,000 compounds, 2% hits; AID 686971, 2013;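 also: 0% = DMSO wells and -100% = cell-free medium wells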
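Luminescent ATP read-out (CellTiter-Glo, 10 min at room temperature) after 48 h compound exposure at 37 °C gave viability of IDH1-knockdown HT-1080 cells. Activity was normalised to DMSO and cell-free wells, then fitted as concentration-response curves.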
Starred values were filed as active, the others as inactive. Only some compounds are listed: those with a hit (about 3.9% of all), similar ones and a draw of the others. Calls follow the shape of the dose curve; as a rule, active = well fitted curve in the direction sought with a large enough effect; inconclusive = small, poorly fitted or top-dose-only effect, or another doubt; inactive = no such curve, though single readings can be large; an effect the other way counts as inactive or inconclusive. Potency is read from the fitted curve at half-maximal effect.

What do the screens show for `Cc1ccccc1C(=O)Nc1ccc(C(=O)N2CCCC(O)c3cc(Cl)ccc32)c(C)c1` (stereo not given)?
ATXN viability: inactive; ATXN2 expr inh: 15.8%

Results for COCCn1c(CCC(=O)Nc2ccc(OC)c(OC)c2)nc2cccnc21 ?
HepG2 tox: 0.9%; ATXN viability: inactive; TGFb SMAD3 inh: 9.5%; ATXN2 expr inh: 3.4%

What do the screens show for `COC(=O)C1CCCCN1Cc1ccc2c(c1)CN(Cc1cn[nH]c1-c1ccc(F)cc1)CCO2` (stereo not given)?
ATXN viability: inactive

Results for COc1ccc2c(c1)C(SCC(=O)NCCc1ccc(Cl)cc1)CC(C)(C)O2 (stereo not given) ?
HepG2 tox: -29.6%; HT1080NT lethal: -5.5%; ATXN viability: inconclusive; TGFb SMAD3 inh: inconclusive; ATXN2 expr inh: 28.2µM*; HT1080 IDH1KD tx: -14.6%

What do the screens show for `COc1ccc(C2CC(c3ccncc3)=NN2c2ccc(S(N)(=O)=O)cc2)cc1` (stereo not given)?
HepG2 tox: -46.7%; HT1080NT lethal: inconclusive; TGFb SMAD3 inh: 16.5%; ATXN2 expr inh: 77.5%; HT1080 IDH1KD tx: inconclusive

What do the screens show for `CC1(Br)C(Sc2ccccc2[N+](=O)[O-])=Nc2ccccc21` (stereo not given)?
HT1080NT lethal: 6.51µM*; ATXN viability: inconclusive; ATXN2 expr inh: -37.2%; HT1080 IDH1KD tx: inconclusive

How did CC1(C)CC(=O)c2c(C(F)(F)F)nn(-c3ccc(C(N)=O)c(NC4CCC(OC(=O)CN)CC4)c3)c2C1 (stereo not given) do in these assays?
ATXN2 expr inh: 0.217µM*

Results for CCOC(=O)c1c(N)sc2c1CCN(Cc1ccccc1)C2 ?
HepG2 tox: -3.1%; ATXN viability: inactive; TGFb SMAD3 inh: 6.5%; ATXN2 expr inh: -14.0%

What do the screens show for `COc1ccc(CN2CCOc3c(cc(-c4cccc(OC)n4)cc3OC)C2)c(O)c1`?
ATXN viability: inactive

Results for O=C(Cn1c(=O)oc2cc(S(=O)(=O)NC3CCCC3)ccc21)Nc1ccc(F)c(F)c1 ?
HepG2 tox: 0.4%; ATXN viability: inactive; TGFb SMAD3 inh: inconclusive; ATXN2 expr inh: 4.0%

What do the screens show for `O=C(O)c1ccc(NC2=C/C(=N/S(=O)(=O)c3cccs3)c3ccccc3C2=O)cc1`?
HepG2 tox: -107.7%; HT1080NT lethal: inconclusive; TGFb SMAD3 inh: 14.1µM*; HT1080 IDH1KD tx: inconclusive

What do the screens show for `CC(=O)c1ccc(N2CCN(C(=O)NCc3noc4ccc(C)cc34)CC2)cc1`?
HepG2 tox: -47.1%; ATXN viability: inconclusive; TGFb SMAD3 inh: -25.5%; ATXN2 expr inh: 3.9%

How did CCn1c(C)nnc1SCC(=O)Nc1ccc(OC)cc1 do in these assays?
HepG2 tox: 6.31µM*; HT1080NT lethal: 10.7%; ATXN viability: inactive; TGFb SMAD3 inh: -5.5%; HT1080 IDH1KD tx: 8.5%

How did COc1ccc(C2c3c(oc4ccc(Cl)cc4c3=O)C(=O)N2CCCN(C)C)cc1OC (stereo not given) do in these assays?
HepG2 tox: 10.8%; TGFb SMAD3 inh: 3.7%

How did Cn1c(SCC(=O)N2c3ccccc3Sc3ccccc32)nc2ccccc21 do in these assays?
HepG2 tox: 11.7%; HT1080NT lethal: -5.3%; ATXN viability: inactive; TGFb SMAD3 inh: -8.5%; ATXN2 expr inh: -3.9%; HT1080 IDH1KD tx: -3.0%

How did COc1cc(OC)c(OC)cc1CNc1sc2c(c1C(=O)Nc1ccccc1OC)CCC2 do in these assays?
HepG2 tox: -8.9%; ATXN viability: inconclusive; TGFb SMAD3 inh: 6.4%; ATXN2 expr inh: -30.0%

Results for CC(=O)c1ccc(Nc2nc(C(N)Cc3ccc(Cl)cc3)cs2)cc1 (stereo not given) ?
HepG2 tox: -79.9%; HT1080NT lethal: 23.1µM*; ATXN viability: inconclusive; TGFb SMAD3 inh: inconclusive; ATXN2 expr inh: inconclusive; HT1080 IDH1KD tx: inconclusive

What do the screens show for `CN[C@H]1[C@@H](O)[C@@H]2O[C@@H]3O[C@H](C)CC(=O)[C@]3(O)O[C@@H]2[C@@H](NC)[C@H]1O`?
ATXN2 expr inh: 27.3µM*

Results for Cc1cccc(C2=NN(c3ccccc3)[C@@H](C(=O)N3CCOC3=O)[C@@H]2c2ccc(F)cc2)c1 ?
HepG2 tox: -15.8%; HT1080NT lethal: -9.4%; TGFb SMAD3 inh: 17.8µM*; ATXN2 expr inh: -3.9%; HT1080 IDH1KD tx: -17.7%

What do the screens show for `COc1ccc(Cl)cc1C(=O)NCCN(C)C`?
HepG2 tox: -15.8%; HT1080NT lethal: -1.6%; ATXN viability: inactive; TGFb SMAD3 inh: -5.4%; ATXN2 expr inh: -6.3%; HT1080 IDH1KD tx: -11.6%

How did Cc1cccc(NC(=O)c2nc[nH]c2C(=O)NCCCCCNC(=O)OC(C)(C)C)c1 do in these assays?
HepG2 tox: -71.4%; HT1080NT lethal: 25.9µM*; TGFb SMAD3 inh: inconclusive; ATXN2 expr inh: inconclusive; HT1080 IDH1KD tx: inconclusive

How did CCN1CCN(Cc2ccc(NC(=O)c3ccc(C)c(NC(=O)c4cccc5[nH]ccc45)c3)cc2C(F)(F)F)CC1 do in these assays?
HepG2 tox: -156.4%; HT1080NT lethal: inconclusive; TGFb SMAD3 inh: inconclusive; ATXN2 expr inh: inconclusive; HT1080 IDH1KD tx: inconclusive

Results for Cc1[nH]c(=O)[nH]c(=O)c1Sc1ccccc1[N+](=O)[O-] ?
HepG2 tox: -14.2%; HT1080NT lethal: 8.3%; ATXN viability: inactive; TGFb SMAD3 inh: 19.4%; ATXN2 expr inh: 27.6%; HT1080 IDH1KD tx: 16.9%

Screens deposited in PubChem BioAssay by National Center for Advancing Translational Sciences (NCATS).
